Some compounds were tested as several samples or in several runs, with calls that do not always agree. Calls of active or inactive are those of the source. Where a call stands in place of a potency, no number is given. The call rests on the fitted dose curve; in most records, active means well fitted activation curve with a large enough effect in the repeat runs; inconclusive means weak or mixed curves; inactive means flat fitted curve, though single readings scatter.
Potency means the concentration at half of the fitted maximal effect.

This assay can be described thus: Caspase-3/7 induction in CHO-K1 cells by small molecules, qHTS assay (AID 1346980). Further: nearly all actives have a fitted effect of over 15% in size. To be noted: CHO-K1 caspase-3/7 induction, Caspase-Glo luminescence, 17 h; series mostly up to 92.4 µM. From the text: National Center for Advancing Translational Sciences [NCATS]
NIH Chemical Genomics Center [NCGC]
U.S. Environmental Protection Agency [EPA]
National Institutes of Environmental Health Sciences [NIEHS]
National Toxicology Program [NTP]
Apoptosis is a process of programmed cell death and plays a central role in the development of multicellular organisms. It is a highly regulated process and induces cell death by activating caspases, which are the members of cysteine aspartic acid-specific protease (caspase) family. Caspases involved in apoptosis are classified by their mechanism of action as initiator caspases (caspase-2, -8, -9 and -10) and executioner caspases (caspase-3, -6, and -7). Inhibition of apoptosis results in number of cancers, autoimmune diseases, inflammatory diseases and viral infection. To identify small molecule compounds that induce apoptosis, a homogeneous, luminescent Caspase-Glo 3/7 assay was used. Wild type CHO-K1 cells were used to screen Tox21 libraries for identifying caspase-3/7 activity inducers.
CHO-K1 cells were dispensed at 1,500 per well in 5uL of culture medium into white solid bottom 1536-well plates (Corning Life Sciences, Corning, NY) using a Multidrop Combi (Thermo Scientific, Waltham, MA) dispenser. The assay plates were incubated at 37 C and 5% CO2 for 5hr, and then 23nL of compounds dissolved in DMSO and positive control were transferred using a Pintool station (Wako, San Diego, CA). The assay plates were incubated at 37C and 5% CO2 for 17hr. For caspase-3/7 activity read, 4uL of Caspase-Glo 3/7 reagent (Promega Corporation, Madison, WI) was added to each well of the assay plates using Flying Reagent Dispenser (FRD, Aurora Discovery, San Diego, CA) and incubated the assay plates at room temperature for 30min. The luminescence signal was quantified using a ViewLux plate reader (Perkin Elmer, Shelton, CT).
A general note: Quantitative high-throughput screening tests each substance at several concentrations.
As for `CCCCOC(=O)c1ccc(O)cc1`, the Potency result was “inactive”.

Take `Nc1ccc(S(N)(=O)=O)cc1`: the Potency entry is “inactive”.

In the case of `C[C@](N)(Cc1ccc(O)c(O)c1)C(=O)O`, the Potency entry was “inactive”.

As for `O=C(Nc1ncc([N+](=O)[O-])s1)c1cccs1`, the Potency entry is “inactive”.

Turning to `C/C=C/C=C/C(=O)O`, the Potency entry is “inactive”.

For the molecule `Cc1cccc(C)c1`, the Potency result is “inactive”.

For the molecule `CC/C(=C(\c1ccccc1)c1ccc(OCCN(C)C)cc1)c1ccccc1`, the Potency is 24.5 µM (active) and inactive.

Turning to `COc1ccc(OC(F)(F)F)cc1CN[C@H]1CCCN[C@H]1c1ccccc1`, the Potency entry is “inactive”.

Consider `CS(=O)(=O)OCCCCOS(C)(=O)=O`, for which the Potency result is “inactive”.

With `C1=CC2C3C=CC(C3)C2C1` (stereo not given), the Potency result was “inactive”.

For `CC(=O)C(=O)O`, the Potency result is “inactive”.

Regarding `COc1ccc(C(Cl)=C(c2ccc(OC)cc2)c2ccc(OC)cc2)cc1`, the Potency result is “inactive”.

As for `COc1cccc(O)c1O`, the Potency entry was “inactive”.

For `CC(O)(P(=O)(O)O)P(=O)(O)O`, the Potency result is “inactive”.

As for `CN(C)C(=O)Nc1ccc(Cl)c(Cl)c1`, the Potency entry is “inactive”.

For the molecule `Nc1c2c(nc3ccccc13)CCCC2`, the Potency entry is “inactive”.

As for `O=S1(=O)OC(c2ccc(O)cc2)(c2ccc(O)cc2)c2ccccc21`, the Potency result is “inactive”.

As to `CN(C)CCOC(C)(c1ccccc1)c1ccccn1` (stereo not given), the Potency entry is “inactive”.

Consider `O=c1[nH]cnc2c1ncn2[C@H]1CC[C@@H](CO)O1`, for which the Potency result is “inactive”.

For `Cc1ncc([N+](=O)[O-])n1CCO`, the Potency result is “inactive”.

On to `CCCc1cc(=O)[nH]c(=S)[nH]1`, for which the Potency result is “inactive”.

For `CC(=O)CCC(=O)O`, the Potency result is “inactive”.

For the molecule `NS(=O)(=O)c1cc2c(cc1Cl)NCNS2(=O)=O`, the Potency entry is “inactive”.

`CCCCC(CC)C(=O)O` (stereo not given): the Potency result is “inactive”.

`CCN(CC)C(=O)c1cccc(C)c1`: the Potency result is “inactive”.

Turning to `Cc1cn([C@H]2C=C[C@@H](CO)O2)c(=O)[nH]c1=O`, the Potency entry was “inactive”.

Take `CCN(Cc1c(F)cccc1Cl)c1c([N+](=O)[O-])cc(C(F)(F)F)cc1[N+](=O)[O-]`: the Potency result was “inactive”.

With `CC12CCC(CC1)C(C)(C)O2`, the Potency result is “inactive”.

For the molecule `CCCCC1(COC(=O)CCC(=O)O)C(=O)N(c2ccccc2)N(c2ccccc2)C1=O`, the Potency result is “inactive”.

As to `CC(C)C(=O)Nc1ccc([N+](=O)[O-])c(C(F)(F)F)c1`, the Potency entry is “inactive”.

As for `CN1[C@@H]2CC(OC(=O)[C@H](CO)c3ccccc3)C[C@H]1[C@@H]1O[C@@H]12` (stereo not given in full), the Potency entry is “inactive”.

For the molecule `Cn1c(=O)c2c(ncn2C)n(C)c1=O`, the Potency entry was “inactive”.

Take `CCCCCCCC(=O)OCC(COC(=O)CCCCCCC)OC(=O)CCCCCCC`: the Potency entry is “inactive”.

In the case of `NC(=O)n1c(O)c(C(=O)c2cccs2)c2cc(Cl)ccc21`, the Potency entry was “inactive”.

Take `O=C1OC2(c3ccccc31)c1cc(Br)c(O)c(Br)c1Oc1c2cc(Br)c(O)c1Br`: the Potency result was “inactive”.

In the case of `Oc1ccccc1`, the Potency result is “inactive”.

As for `C=C(C)C(=O)OCC(C)O` (stereo not given), the Potency entry is “inactive”.

In the case of `CN1CCc2cccc3c2[C@H]1Cc1ccc(O)c(O)c1-3`, the Potency entry was “inactive”.

Take `CN1CCC[C@H]1c1cccnc1`: the Potency entry was “inactive”.

Regarding `O=C(O)CC(O)C(=O)O` (stereo not given), the Potency entry is “inactive”.

Source of the values: PubChem BioAssay (Tox21).
